Among the data in PubChem BioAssay (NCI) are growth values, retold here.

Some test systems named below: SR leukemia; RPMI-8226 leukemia; OVCAR-8 ovarian; OVCAR-5 ovarian; OVCAR-4 ovarian; SK-OV-3 ovarian; OVCAR-3 ovarian; HS 578T breast; NCI/ADR-RES ovarian; T-47D breast; BT-549 breast; MDA-MB-435 melanoma; SW-620 colon; MCF7 breast; HCT-116 colon; HCC-2998 colon; KM12 colon; IGROV1 ovarian.
Common to all, as to test: NCI-60 one-dose screen, 48 h (100 = growth as untreated, 0 = no growth, -100 = all killed)
Common to all, as to conditions: 10 µM

Compounds without any hit were thinned out: in the full panel of roughly 83,000, 20% have a hit.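 Method: cells in 96-well plates; compound added at one concentration; 48 h incubation; percent growth measured; values under 10 scored active.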 Values without a mark were called inactive. The source made the active and inactive calls.

Consider `CNC(=O)c1cc(Oc2ccc(NC(=O)Nc3ccc(Cl)c(C(C)(C)C)c3)c(F)c2)ccn1`, for which the growth in the assay on SR leukemia is 43.4%; with RPMI-8226 leukemia, 34.2%; in the assay with OVCAR-8 ovarian it was 44.9%; with OVCAR-5 ovarian, 82.6%; in the assay on OVCAR-4 ovarian, 33.1%; with SK-OV-3 ovarian, 66.6%. The growth in the assay with OVCAR-3 ovarian is 40.5%; with HS 578T breast it was 64%; in the assay on NCI/ADR-RES ovarian, 40.2%; in the assay on T-47D breast, 20.5%; in the assay with BT-549 breast, 47.2%; with MDA-MB-435 melanoma, 29.9%. The growth is 69.2% with SW-620 colon; 16% with MCF7 breast; 19.7% with HCT-116 colon; 44.2% with HCC-2998 colon; 20.9% in the assay on KM12 colon.
Consider `C=C1C(=O)O[C@H]2[C@H]1CC/C(COC(=O)OCCCCCOC(=O)OC/C1=C/CC[C@@]3(C)O[C@H]3[C@H]3OC(=O)C(=C)[C@@H]3CC1)=C\CC[C@@]1(C)O[C@@H]21`, for which the growth in the assay with SR leukemia is -20.1% (active); in the assay on RPMI-8226 leukemia it was -3.28% (active); with OVCAR-8 ovarian it was -4.61% (active); with OVCAR-5 ovarian, -36.2% (active); with OVCAR-4 ovarian it was -43% (active); in the assay on SK-OV-3 ovarian it was 54.6%. The growth with OVCAR-3 ovarian was -97.5% (active); with HS 578T breast it was 33.8%; in the assay on NCI/ADR-RES ovarian, 42.5%; with T-47D breast it was -45% (active); with BT-549 breast it was -72.7% (active); in the assay with MDA-MB-435 melanoma, -13% (active). Moreover, the growth in the assay with SW-620 colon was -54.3% (active); with MCF7 breast, -75.8% (active); in the assay with HCT-116 colon it was -95.9% (active); with HCC-2998 colon, -60.8% (active); in the assay with KM12 colon it was 5.59% (active).
On to `CC(C)CCN(CCCNc1c2c(nc3cc(Cl)ccc13)CCCC2)CCC(C)C`, for which the growth in the assay on SR leukemia was 7.94% (active); with RPMI-8226 leukemia, 39.5%; in the assay with OVCAR-8 ovarian, 79.4%; with OVCAR-4 ovarian, 50.8%; in the assay with SK-OV-3 ovarian, 93.2%; in the assay with IGROV1 ovarian, 50.2%. Moreover, the growth in the assay with OVCAR-3 ovarian was 81.6%; in the assay with HS 578T breast, 76.1%; in the assay on NCI/ADR-RES ovarian, 74.3%; in the assay with T-47D breast it was 61.7%; in the assay with BT-549 breast it was 87%; in the assay on MDA-MB-435 melanoma it was 86.2%. The growth with SW-620 colon was 55.1%; in the assay with MCF7 breast it was 40%; in the assay with HCT-116 colon, 31.8%; with HCC-2998 colon, 90.1%; in the assay with KM12 colon, 73.1%.
As for `Cc1ncc([N+](=O)[O-])n1CCOc1ccc(C(=O)/C=C/c2ccc(C(F)(F)F)cc2)cc1`, the growth in the assay with SR leukemia is -13.2% (active); with RPMI-8226 leukemia, 12.9%; in the assay on OVCAR-8 ovarian, 51.8%; in the assay with OVCAR-4 ovarian, 100%; in the assay with SK-OV-3 ovarian, 79.4%; in the assay on IGROV1 ovarian, 80.4%. Further, the growth with OVCAR-3 ovarian was 51.3%; with HS 578T breast, 66.9%; with NCI/ADR-RES ovarian, 65.9%; in the assay with T-47D breast, 51.6%; in the assay on BT-549 breast, 68.1%; with MDA-MB-435 melanoma, 83.1%. Besides, the growth with SW-620 colon is 15.4%; with MCF7 breast, 12.7%; in the assay with HCT-116 colon, -59% (active); in the assay with HCC-2998 colon, 95.9%; in the assay with KM12 colon, 14.5%.
In the case of `CCOC(=O)c1ccc(N(C=O)CCC(=O)CCl)cc1`, the growth is 5.14% (active) in the assay with SR leukemia; -20.4% (active) in the assay with RPMI-8226 leukemia; 3.69% (active) in the assay with OVCAR-8 ovarian; 18.8% in the assay on OVCAR-4 ovarian; 30.7% in the assay on SK-OV-3 ovarian; 2.75% (active) in the assay on IGROV1 ovarian. Moreover, the growth is -5.41% (active) with OVCAR-3 ovarian; 33.2% with HS 578T breast; 21.4% in the assay with NCI/ADR-RES ovarian; -4.12% (active) with T-47D breast; -63.2% (active) in the assay on BT-549 breast; -23.9% (active) in the assay with MDA-MB-435 melanoma. In addition, the growth is 7.93% (active) with SW-620 colon; -8.44% (active) with MCF7 breast; 1.64% (active) in the assay on HCT-116 colon; 14.2% in the assay with HCC-2998 colon; 4.98% (active) with KM12 colon.
For `COc1ccccc1NC1=C(N2CCCCC2)C(=O)c2ccccc2C1=O`, the growth with RPMI-8226 leukemia was 40.2%; with OVCAR-8 ovarian it was 84.7%; with OVCAR-5 ovarian it was 96.2%; in the assay with OVCAR-4 ovarian, 69.7%; in the assay on SK-OV-3 ovarian, 102%; with IGROV1 ovarian, 100%. The growth in the assay with OVCAR-3 ovarian is 87%; in the assay on HS 578T breast it was 93.3%; in the assay on NCI/ADR-RES ovarian it was 87.3%; in the assay on T-47D breast, 77.4%; with BT-549 breast it was 94.2%; with MDA-MB-435 melanoma, 93.2%. Moreover, the growth with SW-620 colon is 93.4%; with MCF7 breast it was 74.8%; in the assay with HCT-116 colon, 78.1%; in the assay with HCC-2998 colon it was 91.7%.
`CS(=O)(=O)Nc1ccc([N+](=O)[O-])cc1Oc1ccccc1`: the growth was 87% in the assay with SR leukemia; 83.2% in the assay with RPMI-8226 leukemia; 92.1% with OVCAR-8 ovarian; 97% in the assay with OVCAR-4 ovarian; 97.3% with SK-OV-3 ovarian; 106% in the assay with IGROV1 ovarian. The growth in the assay with OVCAR-3 ovarian was 95.4%; in the assay on HS 578T breast, 98.2%; in the assay with NCI/ADR-RES ovarian, 96.8%; in the assay with T-47D breast, 84%; with BT-549 breast, 109%; in the assay on MDA-MB-435 melanoma, 101%. Also, the growth with SW-620 colon is 104%; with MCF7 breast it was 102%; in the assay on HCT-116 colon, 100%; in the assay on HCC-2998 colon, 93%; with KM12 colon it was 94.5%.
As to `O=S(=O)(NCCO)c1ccc(OCCOc2ccc(S(=O)(=O)NCCO)cc2)cc1`, the growth in the assay with SR leukemia is 104%; in the assay on RPMI-8226 leukemia, 98%; in the assay on OVCAR-8 ovarian it was 98.7%; with OVCAR-4 ovarian it was 107%; with SK-OV-3 ovarian, 96.1%; in the assay on IGROV1 ovarian, 99.9%. In addition, the growth was 111% in the assay with OVCAR-3 ovarian; 104% with HS 578T breast; 97.8% in the assay with NCI/ADR-RES ovarian; 84.5% in the assay on T-47D breast; 95.7% with BT-549 breast; 104% in the assay on MDA-MB-435 melanoma. The growth with SW-620 colon was 101%; with MCF7 breast, 96%; in the assay with HCT-116 colon, 102%; in the assay on HCC-2998 colon, 9.56% (active); with KM12 colon, 104%.
On to `COc1cc(C2c3cc4c(cc3C(O)C(CO)C2CO)OCO4)cc(OC)c1OC` (configuration not stated), for which the growth in the assay on SR leukemia is 6.26% (active); with RPMI-8226 leukemia, 30.1%; with OVCAR-8 ovarian it was 30%; in the assay with OVCAR-4 ovarian, 51%; in the assay with SK-OV-3 ovarian, 15.9%; with IGROV1 ovarian, 13.9%. For the same molecule, the growth was -44.5% (active) with OVCAR-3 ovarian; -8.11% (active) with HS 578T breast; 79.2% in the assay with NCI/ADR-RES ovarian; 45.7% in the assay with T-47D breast; 58.7% in the assay with BT-549 breast; -53.1% (active) in the assay on MDA-MB-435 melanoma. For the same molecule, the growth in the assay with SW-620 colon was 19.6%; in the assay on MCF7 breast, 17.5%; in the assay with HCT-116 colon, 23.1%; with HCC-2998 colon, 40.9%; in the assay with KM12 colon, 16.1%.
